Data on 17 compounds can be found in PubChem BioAssay (Tox21).

Structures are written as SMILES. A number with no mark means an inactive call. Results filed as inconclusive are left out. The source made the active and inactive calls. Unless noted, calls follow the shape of the dose curve; as a rule, active = well fitted curve in the direction sought with a large enough effect in the repeat runs; inconclusive = weak or mixed curves; inactive = no such curve, though single readings can be large; an effect the other way counts as inactive or inconclusive.

The target in assay [1] is Progesterone receptor (Homo sapiens) (UniProt P06401). The assay is described as follows: qHTS assay to identify small molecule agonists of the progesterone receptor (PR) signaling pathway (AID 1346784; calls by dose curve; also: nearly all actives have a fitted effect of over 30% in size). Put shortly: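 PR-UAS-bla HEK 293T cells (beta-lactamase reporter under UAS) in 2% charcoal-stripped FBS, dosed with 23 nL compound after 6 hr, incubated 16hr at 37C. LiveBLAzer B/G FRET substrate added, fluorescence read after 2 hours.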
Progesterone receptor (Homo sapiens), sequence (P06401 whole entry, looked up): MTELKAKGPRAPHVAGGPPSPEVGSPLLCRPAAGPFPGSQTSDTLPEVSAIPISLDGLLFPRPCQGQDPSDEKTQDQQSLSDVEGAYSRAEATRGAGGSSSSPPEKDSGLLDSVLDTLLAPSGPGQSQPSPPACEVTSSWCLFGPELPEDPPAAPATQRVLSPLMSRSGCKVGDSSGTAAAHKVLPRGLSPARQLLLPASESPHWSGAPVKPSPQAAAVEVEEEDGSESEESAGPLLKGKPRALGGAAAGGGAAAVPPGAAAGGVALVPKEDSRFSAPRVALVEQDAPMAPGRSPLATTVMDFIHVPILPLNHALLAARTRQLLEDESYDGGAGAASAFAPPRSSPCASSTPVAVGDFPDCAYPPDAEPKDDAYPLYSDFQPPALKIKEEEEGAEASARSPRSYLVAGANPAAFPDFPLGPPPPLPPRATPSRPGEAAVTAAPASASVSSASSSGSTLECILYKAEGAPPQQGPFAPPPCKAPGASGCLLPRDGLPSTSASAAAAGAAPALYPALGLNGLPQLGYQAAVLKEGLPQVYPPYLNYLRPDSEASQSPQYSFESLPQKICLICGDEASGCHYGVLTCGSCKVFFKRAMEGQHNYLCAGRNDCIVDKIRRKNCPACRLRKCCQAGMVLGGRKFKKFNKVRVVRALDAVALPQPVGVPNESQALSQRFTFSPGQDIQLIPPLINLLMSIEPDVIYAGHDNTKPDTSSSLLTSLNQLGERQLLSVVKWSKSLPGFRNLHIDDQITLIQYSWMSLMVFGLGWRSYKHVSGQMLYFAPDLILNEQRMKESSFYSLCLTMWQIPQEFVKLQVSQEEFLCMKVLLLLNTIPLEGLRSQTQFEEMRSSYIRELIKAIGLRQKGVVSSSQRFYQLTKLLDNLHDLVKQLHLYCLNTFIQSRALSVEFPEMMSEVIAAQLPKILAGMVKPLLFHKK
(Quantitative high-throughput screening tests each substance at several concentrations.)

Assay [2] has the same target. The assay is described as follows: qHTS assay to identify small molecule antagonists of the progesterone receptor (PR) signaling pathway (AID 1346795; active = well fitted inhibition curve with a large enough effect in the signal ratio in the repeat runs, not every such curve was filed as active; the % refers to the signal ratio; also: potency is read from the fitted curve at half-maximal effect). Put shortly:
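PR-UAS-bla HEK293T cells with beta-lactamase reporter under UAS control, in 2% charcoal-stripped FBS, treated with compounds plus 1 nM promegestone (R5020, final) for 16 hr at 37C. Read-out: FRET beta-lactamase substrate fluorescence after 2 hr at room temperature.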

Assay [3] can be described thus: qHTS assay to identify small molecule antagonists of the progesterone receptor (PR) signaling pathway - cell viability counter screen (AID 1346798). Also: series mostly up to about 92 µM; nearly all actives have a fitted effect of over 50% in size. Put shortly:
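PR-UAS-bla HEK293T cells, 3,000/well in 2% charcoal-stripped FBS medium, dosed with compounds plus R5020 agonist and incubated 16 h at 37C. Viability then measured in the same wells by CellTiter-Glo luminescence after 30 min at RT.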

The nature of assay [4]: qHTS assay to identify small molecule agonists of the progesterone receptor (PR) signaling pathway - cell viability counter screen (AID 1346799; calls by dose curve; also: nearly all actives have a fitted effect of over 45% in size). Put shortly:
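Counter screen in the PR-UAS-bla HEK293T wells (2% charcoal-stripped FBS, 16 h compound exposure at 37 C) after the bla read. CellTiter-Glo added, 30 min at room temperature, luminescence read as cell viability.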

The nature of assay [5]: qHTS assay to identify small molecule antagonists of the TGF-beta/Smad signaling pathway - cell viability counter screen (AID 1346824). Also: nearly all actives have a fitted effect of over 50% in size. Put shortly:
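Cytotoxicity counter-screen run in the same wells as the beta-lactamase Smad reporter read: CellTiter-Glo luminescence after 30 min at room temperature. HEK 293T SBE-bla cells had 5 hr compound exposure at 37 C with TGF-beta1 (0.25 ng/mL stock).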

Assay [6] is described as follows: qHTS assay to identify small molecule agonists of the TGF-beta/Smad signaling pathway - cell viability counter screen (AID 1346829). Also: top concentration of the series differs between compounds; nearly all actives have a fitted effect of over 45% in size. Put shortly:
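After overnight seating at 37 C and 5% CO2, reporter cells got compounds for 5 hr and FRET substrate for 2 hr; cell viability then came from CellTiter-Glo luminescence.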

A short description of assay [7]: qHTS assay to identify small molecule agonists of the TGF-beta/Smad signaling pathway (AID 1346859; active = well fitted activation curve with a large enough effect in the signal ratio in the repeat runs, not every such curve was filed as active; the % refers to the signal ratio; also: series mostly up to about 77 µM). Put shortly: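 SBE-bla HEK293T cells plated overnight, then compound exposure for 5 h at 37 C. Beta-lactamase reporter read with LiveBLAzer B/G FRET substrate after 2 h at room temperature, fluorescence at 405 nm excitation, 460/530 nm emission.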
The nature of assay [8]: Human pregnane X receptor (PXR) small molecule agonists, qHTS cell viability counter screen (AID 1346977). Also: nearly all actives have a fitted effect of over 50% in size. Put shortly:
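PXR-Luc HepG2 cells (2,000/well, 5% charcoal-stripped FBS) preincubated 5 hr, then exposed to compounds 24 hr at 37 C. Viability read in the same wells by CellTiter-Fluor fluorescence, reagent added at 23 hr, 1 hr incubation.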

Assay [9] concerns the target Thyrotropin-releasing hormone receptor (Homo sapiens) (UniProt P34981). The assay is described as follows: qHTS assay to identify small molecule antagonists of the thyrotropin-releasing hormone receptor (TRHR) signaling pathway (AID 1346877; active = well fitted inhibition curve with a large enough effect in the repeat runs, not every such curve was filed as active; also: series mostly up to about 51 µM). The procedure, abridged:
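Screening used HEK293 cells engineered with TRHR, with a brief 5 min room-temperature compound exposure preceding addition of TRH to 1 nM. The read-out was kinetic calcium-dye fluorescence, concentration-response from 15 doses in triplicate.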

The target is the same in assay [10]. The assay is described as follows: qHTS assay to identify small molecule agonists of the thyrotropin-releasing hormone receptor (TRHR) signaling pathway (AID 1346891; calls by dose curve; also: series mostly up to about 58 µM). The procedure, abridged: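 HEK293 cells expressing TRHR plated 18 h at 37 C/5% CO2, calcium dye-loaded 2 h at 37 C, then compound added (agonist mode); kinetic calcium fluorescence read 3 min at 1 s intervals; 15 concentrations in triplicate.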
% is scaled to controls: 0 for no effect and ±100 for the full control effect.

Thyrotropin-releasing hormone receptor (Homo sapiens), sequence (P34981 whole entry, looked up): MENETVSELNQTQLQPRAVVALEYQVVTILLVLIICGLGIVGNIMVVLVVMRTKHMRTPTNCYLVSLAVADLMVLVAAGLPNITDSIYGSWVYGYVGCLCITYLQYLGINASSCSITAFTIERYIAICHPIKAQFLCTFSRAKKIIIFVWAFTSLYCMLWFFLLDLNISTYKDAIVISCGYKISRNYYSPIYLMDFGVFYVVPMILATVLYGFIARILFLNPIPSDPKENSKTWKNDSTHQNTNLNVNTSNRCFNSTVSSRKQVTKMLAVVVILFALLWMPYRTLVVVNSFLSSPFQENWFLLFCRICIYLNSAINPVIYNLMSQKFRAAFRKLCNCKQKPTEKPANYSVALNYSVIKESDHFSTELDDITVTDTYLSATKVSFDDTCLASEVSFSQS

In the case of `C=CCc1cc(OC)c(O)c(C(=O)NCCO)c1`, the Potency result in [1], in [2], in [3], in assay [4] and in [8] was “inactive” in each case. For the same compound, the call in assay [5], in [6] and in assay [7] was inactive.

Take `CC/C=C\CCOC(=O)CCCCC`: the Potency result in assay [1], in [2], in assay [3], in [4], in [10] and in [8] was “inactive” throughout. Besides, the outcome in assay [5], in assay [6], in assay [7] and in assay [9] was inactive.

Take `Cc1ccsc1C(=CCCN1CCC[C@@H](C(=O)O)C1)c1sccc1C`: the Potency entry in assay [1], in assay [2], in [3], in [4] and in assay [8] was “inactive” throughout. The outcome in [5], in [6] and in [7] was inactive.

As to `CCC1(C)NC(=O)NC1=O` (stereo not drawn), the Potency result in assay [1], in assay [2], in assay [3], in assay [4] and in [10] was “inactive” each time. For the same compound, the result in [5], in [7] and in [9] was inactive.

`O=c1[nH]c(=O)n([C@H]2C[C@H](O)[C@@H](CO)O2)cc1C(F)(F)F`: the Potency result in assay [1], in [2], in [3], in assay [4] and in assay [10] was “inactive” in each case. Also, the compound was classed as inactive in [5], in [7] and in [9].

As to `Cc1c(N)cccc1N`, the Potency result in [1], in assay [2], in assay [3], in assay [4], in assay [10] and in assay [8] was “inactive” in each case. In addition, the call in [5], in assay [6], in [7] and in assay [9] was inactive.

Consider `CCNCCO`, for which the Potency result in [1], in [2], in assay [3], in [4], in assay [10] and in [8] was “inactive” each time. The compound was called inactive in assay [5], in [6], in assay [7] and in assay [9].

As to `O=[N+]([O-])c1nccn1CO[C@@H](CO)[C@H](O)CO`, the Potency entry in assay [1], in assay [2], in assay [3], in assay [4], in assay [10] and in assay [8] was “inactive” each time. In addition, the outcome in assay [5], in assay [6], in [7] and in assay [9] was inactive.

On to `CCOC(=O)COc1ccc2c(c1)CC(NCC(O)c1cccc(Cl)c1)CC2` (stereo not drawn), for which the Potency entry in assay [1], in assay [2], in assay [3] and in assay [4] was “inactive” throughout. In addition, the compound was classed as inactive in assay [5], in assay [7] and in assay [9].

As for `Oc1ccccc1C=NCc1ccccc1`, the Potency result in [1], in assay [2], in assay [3], in assay [4], in [10] and in [8] was “inactive” each time. For the same compound, the outcome in assay [5], in assay [6], in assay [7] and in assay [9] was inactive.

Regarding `Cc1c[nH]c(=S)[nH]c1=O`, the Potency entry in [1], in [2], in assay [3], in assay [4] and in assay [8] was “inactive” each time. In addition, the compound was classed as inactive in assay [5], in assay [6] and in assay [7].

As for `C[C@@H]1CN(c2c(F)c(N)c3c(=O)c(C(=O)O)cn(C4CC4)c3c2F)C[C@H](C)N1`, the activation in assay [1] is 3.14% [at 19 µM]; in assay [7] it was 1.17% [at 15.8 µM]; in assay [10], -0.407% [at 11.8 µM]. Further, the activity change, negative = inhibition in assay [2] was 8.12% [at 18.9 µM]. Moreover, the Potency result in assay [3] was “inactive”. The activity change, negative = cytotoxicity was 4.97% [at 19 µM] in [4], -11.5% [at 15.8 µM] in assay [6] and 5.72% [at 19 µM] in assay [8]. For the same compound, the viability change, negative = cytotoxic in assay [5] was 4.43% [at 15.8 µM]. In assay [9], the activity, negative = inhibition is 0.314% [at 10.5 µM].

Turning to `Cc1cc(NS(=O)(=O)c2ccc(N)cc2)nc(C)n1`, the Potency entry in assay [1], in [2], in [3], in [4], in [10] and in assay [8] was “inactive” each time. For the same compound, the compound was classed as inactive in assay [5], in assay [6], in assay [7] and in assay [9].

`CCOc1ccc2nc(N)sc2c1`: the Potency result in assay [1], in [3], in assay [4], in assay [10] and in assay [8] was “inactive” each time. In assay [2], the Potency was 60.6 µM (active). The call in assay [5], in [6], in assay [7] and in assay [9] was inactive.

For `COC(=O)/C=C(/C)N`, the Potency result in assay [1], in [2], in [3], in assay [4], in [10] and in assay [8] was “inactive” throughout. Further, the compound was called inactive in [5], in assay [6], in [7] and in assay [9].

With `Cc1ncc(CO)c(CN)c1O`, the Potency result in [1], in [2], in assay [3], in assay [4], in assay [10] and in assay [8] was “inactive” each time. In addition, the compound was classed as inactive in [5], in assay [6], in [7] and in [9].

Regarding `O=C(O)[C@@H]1CSCN1`, the Potency result in assay [1], in assay [2], in assay [3] and in assay [4] was “inactive” in each case. For the same compound, the call in assay [5] and in assay [7] was inactive.
